# Measurements published in PubChem BioAssay (EPA / NIEHS).
# Records with an inconclusive call do not appear. The source made the active and inactive calls. Rule for the calls: active = hit-call score of the fitted dose curve at least 0.9, where 1 is the maximum; inconclusive = response in the unintended direction; inactive = score below 0.9.
# What was measured:
# [1] = target: human Esterase Plasma (ES), BCHE (gene 590) (UniProt P06276); experiment: NVS_ENZ_hES: NovaScreen (NVS) Enzymatic Assay for human Esterase Plasma (ES) (AID 2283157)
# human Esterase Plasma (ES), BCHE (gene 590), sequence (P06276 whole entry, looked up): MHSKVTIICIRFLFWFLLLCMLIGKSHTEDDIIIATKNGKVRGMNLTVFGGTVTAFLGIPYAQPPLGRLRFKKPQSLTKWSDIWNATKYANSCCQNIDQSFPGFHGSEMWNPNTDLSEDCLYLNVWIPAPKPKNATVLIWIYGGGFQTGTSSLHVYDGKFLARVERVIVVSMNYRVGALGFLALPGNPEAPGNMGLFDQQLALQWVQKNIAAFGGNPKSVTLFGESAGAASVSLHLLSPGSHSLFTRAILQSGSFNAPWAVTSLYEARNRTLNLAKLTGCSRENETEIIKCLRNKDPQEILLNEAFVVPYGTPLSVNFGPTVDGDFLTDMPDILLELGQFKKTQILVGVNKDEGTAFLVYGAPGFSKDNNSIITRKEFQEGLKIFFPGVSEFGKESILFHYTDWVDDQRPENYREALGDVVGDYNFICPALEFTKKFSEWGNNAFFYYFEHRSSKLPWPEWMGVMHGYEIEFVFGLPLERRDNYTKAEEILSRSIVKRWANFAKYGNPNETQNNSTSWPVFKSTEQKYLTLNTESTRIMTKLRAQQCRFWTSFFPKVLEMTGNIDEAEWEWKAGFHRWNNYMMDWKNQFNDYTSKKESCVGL
# Outline: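 Cell-free enzyme assay using esterase extracted from human plasma; colorimetric absorbance read 0.25 hour after dosing. Single-concentration duplicate screen at 25 uM, then concentration-response up to 50 uM; loss of signal scored against DMSO baseline.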
# [2] = target: human Ephrin type-B Receptor 1 (EphB1), EPHB1 (gene 2047) (UniProt P54762); experiment: NVS_ENZ_hEphB1: NovaScreen (NVS) Enzymatic Assay for human Ephrin type-B Receptor 1 (EphB1) (AID 2283154)
# human Ephrin type-B Receptor 1 (EphB1), EPHB1 (gene 2047), sequence (P54762 whole entry, looked up): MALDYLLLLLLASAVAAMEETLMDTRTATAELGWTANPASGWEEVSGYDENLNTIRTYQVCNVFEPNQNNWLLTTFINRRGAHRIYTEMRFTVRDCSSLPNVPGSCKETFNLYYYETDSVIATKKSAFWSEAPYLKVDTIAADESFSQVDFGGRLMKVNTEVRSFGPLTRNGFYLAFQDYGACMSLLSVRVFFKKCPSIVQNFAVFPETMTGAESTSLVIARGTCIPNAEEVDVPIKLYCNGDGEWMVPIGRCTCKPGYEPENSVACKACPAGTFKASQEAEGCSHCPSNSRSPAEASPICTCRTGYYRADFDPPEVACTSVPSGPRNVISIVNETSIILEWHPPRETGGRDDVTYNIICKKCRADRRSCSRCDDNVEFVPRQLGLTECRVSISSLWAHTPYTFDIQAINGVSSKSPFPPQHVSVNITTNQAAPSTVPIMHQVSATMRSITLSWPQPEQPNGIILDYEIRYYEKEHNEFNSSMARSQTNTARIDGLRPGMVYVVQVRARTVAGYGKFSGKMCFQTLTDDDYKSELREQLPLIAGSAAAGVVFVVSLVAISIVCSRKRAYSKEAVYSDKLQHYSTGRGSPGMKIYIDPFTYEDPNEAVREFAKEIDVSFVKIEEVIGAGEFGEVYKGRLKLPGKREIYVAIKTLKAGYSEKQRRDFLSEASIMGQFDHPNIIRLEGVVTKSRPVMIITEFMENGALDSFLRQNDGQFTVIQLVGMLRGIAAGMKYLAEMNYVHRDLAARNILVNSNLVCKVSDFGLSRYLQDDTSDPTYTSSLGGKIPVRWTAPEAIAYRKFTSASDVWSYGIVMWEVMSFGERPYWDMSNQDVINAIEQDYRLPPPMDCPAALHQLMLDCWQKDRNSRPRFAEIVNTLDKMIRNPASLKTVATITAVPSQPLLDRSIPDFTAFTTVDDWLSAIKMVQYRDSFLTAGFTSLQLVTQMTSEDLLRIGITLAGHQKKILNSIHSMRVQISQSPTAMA
# Outline: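 Cell-free kinase assay with recombinant enzyme, fluorescent substrate and electrophoretic mobility-shift separation of substrate and product; read 1 h after dosing. Single-concentration duplicate screen at 25 uM; loss of signal versus DMSO baseline.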
# [3] = target: human Fibroblast Growth Factor Receptor 1 (FGFR1), FGFR1 (gene 2260) (UniProt P11362); experiment: NVS_ENZ_hFGFR1: NovaScreen (NVS) Enzymatic Assay for human Fibroblast Growth Factor Receptor 1 (FGFR1) (AID 2283159)
# Outline: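 Cell-free recombinant kinase with fluorescent substrate, product separated by electrophoretic mobility shift; read 1 hour after dosing, loss of signal relative to DMSO. Initial screen in duplicate at 25 uM, actives followed in concentration series.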
# [4] = target: Histone deacetylase 3 (Homo sapiens) (UniProt O15379); experiment: NVS_ENZ_hHDAC3: NovaScreen (NVS) Enzymatic Assay for human Histone Deacetylase 3 (HDAC3) (AID 2283163)
# Outline: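 Recombinant human HDAC3 with fluorescent substrate, 1 h after dosing; product separated from substrate by electrophoretic mobility shift and read by fluorescence. Primary screen at 25 uM in duplicate; actives (e.g. ≥30% inhibition) retested in concentration-response up to 50 uM.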
# [5] = target: Protein deacetylase HDAC6 (Homo sapiens) (UniProt Q9UBN7); experiment: NVS_ENZ_hHDAC6: NovaScreen (NVS) Enzymatic Assay for human Histone Deacetylase 6 (HDAC6) (AID 2283164)
# Outline: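 Recombinant human HDAC6 with fluorescent substrate, 1 h; product separated from substrate by electrophoretic mobility shift. Primary screen in duplicate at 25 uM; actives retested singly in concentration-response up to 50 uM, fitted relative to DMSO.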
# [6] = target: human c-Jun N-terminal Kinases (JNK2), MAPK9 (gene 5601) (UniProt P45984); experiment: NVS_ENZ_hJNK2: NovaScreen (NVS) Enzymatic Assay for human c-Jun N-terminal Kinases (JNK2) (AID 2283171)
# human c-Jun N-terminal Kinases (JNK2), MAPK9 (gene 5601), sequence (P45984 whole entry, looked up): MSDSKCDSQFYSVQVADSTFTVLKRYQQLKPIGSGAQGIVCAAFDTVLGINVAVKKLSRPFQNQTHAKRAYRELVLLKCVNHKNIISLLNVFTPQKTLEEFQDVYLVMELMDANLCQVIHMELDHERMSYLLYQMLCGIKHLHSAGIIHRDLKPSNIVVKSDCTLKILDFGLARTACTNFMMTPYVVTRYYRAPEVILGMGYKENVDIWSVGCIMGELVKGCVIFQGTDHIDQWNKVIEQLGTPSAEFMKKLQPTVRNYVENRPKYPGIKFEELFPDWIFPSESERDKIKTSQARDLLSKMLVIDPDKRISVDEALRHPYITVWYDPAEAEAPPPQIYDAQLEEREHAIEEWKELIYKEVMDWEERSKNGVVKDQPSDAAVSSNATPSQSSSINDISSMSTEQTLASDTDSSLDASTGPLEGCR
# Outline: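 Cell-free recombinant human JNK2 activity assay; fluorescent substrate and product separated by electrophoretic mobility shift, read 1 h after dosing. Primary duplicate screen at 25 uM; actives run in concentration-response up to 50 uM, relative to DMSO.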
# [7] = target: Mitogen-activated protein kinase 3 (Homo sapiens) (UniProt P27361); experiment: NVS_ENZ_hMAPK3: NovaScreen (NVS) Enzymatic Assay for human Mitogen-Activated Protein Kinase 3 (MAPK 3) (AID 2283177)
# Mitogen-activated protein kinase 3 (Homo sapiens), sequence (P27361 whole entry, looked up): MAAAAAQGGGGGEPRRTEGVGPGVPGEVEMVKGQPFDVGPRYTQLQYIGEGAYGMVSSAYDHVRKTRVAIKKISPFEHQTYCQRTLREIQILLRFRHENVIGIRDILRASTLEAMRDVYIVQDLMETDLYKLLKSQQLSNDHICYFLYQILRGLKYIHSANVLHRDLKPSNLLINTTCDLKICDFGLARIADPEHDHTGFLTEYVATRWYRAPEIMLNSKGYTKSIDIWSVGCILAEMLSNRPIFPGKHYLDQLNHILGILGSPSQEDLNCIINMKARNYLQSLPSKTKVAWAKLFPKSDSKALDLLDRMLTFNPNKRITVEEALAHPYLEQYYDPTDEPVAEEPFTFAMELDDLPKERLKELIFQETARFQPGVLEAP
# Outline: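 Cell-free enzymatic assay with recombinant protein and specific substrate; fluorescence and electrophoretic mobility shift read-out 1 h after dosing. Primary screen duplicate at 25 uM; actives then run in concentration-response up to 50 uM, loss of signal versus DMSO.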
# [8] = target: human Elastase, ELANE (gene 1991) (UniProt P08246); experiment: NVS_ENZ_hElastase: NovaScreen (NVS) Enzymatic Assay for human Elastase (AID 2283153)
# human Elastase, ELANE (gene 1991), sequence (P08246 whole entry, looked up): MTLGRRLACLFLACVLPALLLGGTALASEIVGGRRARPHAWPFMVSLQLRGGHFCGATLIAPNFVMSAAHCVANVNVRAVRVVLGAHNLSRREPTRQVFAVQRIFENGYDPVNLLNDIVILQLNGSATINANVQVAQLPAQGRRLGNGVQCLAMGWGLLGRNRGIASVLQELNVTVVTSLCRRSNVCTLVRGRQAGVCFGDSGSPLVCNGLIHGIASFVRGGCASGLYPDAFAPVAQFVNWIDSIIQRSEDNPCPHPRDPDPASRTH
# Outline: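 Cell-free elastase from human neutrophils, 1.5 h after dosing, activity read by absorbance. Primary screen in duplicate at 25 uM; hits (e.g., 30% inhibition) rerun in singleton concentration-response up to 50 uM, fitted versus DMSO.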
# [9] = target: human Mitogen-Activated Protein Kinase 1 (MAPK 1), MAPK1 (gene 5594) (UniProt P28482); experiment: NVS_ENZ_hMAPK1: NovaScreen (NVS) Enzymatic Assay for human Mitogen-Activated Protein Kinase 1 (MAPK 1) (AID 2283175)
# human Mitogen-Activated Protein Kinase 1 (MAPK 1), MAPK1 (gene 5594), sequence (P28482 whole entry, looked up): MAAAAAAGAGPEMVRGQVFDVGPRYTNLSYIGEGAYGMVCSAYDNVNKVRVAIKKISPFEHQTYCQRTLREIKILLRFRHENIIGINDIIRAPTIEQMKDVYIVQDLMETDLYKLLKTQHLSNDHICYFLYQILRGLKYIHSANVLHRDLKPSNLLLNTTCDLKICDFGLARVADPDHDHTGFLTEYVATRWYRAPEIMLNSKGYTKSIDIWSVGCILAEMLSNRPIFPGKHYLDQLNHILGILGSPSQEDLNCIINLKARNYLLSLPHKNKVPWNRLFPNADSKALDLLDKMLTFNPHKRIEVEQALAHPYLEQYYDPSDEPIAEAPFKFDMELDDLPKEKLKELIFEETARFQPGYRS
# Outline: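 Cell-free recombinant human MAPK1 enzymatic assay, fluorescence/electrophoretic mobility shift read at 1 h; loss of signal vs DMSO. Primary screen in duplicate at 25 uM; actives (e.g. ≥30% inhibition) run as concentration-response up to 50 uM.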
# [10] = target: human Dual Specificity Protein Phosphatase 3 (DUSP3), DUSP3 (gene 1845) (UniProt P51452); experiment: NVS_ENZ_hDUSP3: NovaScreen (NVS) Enzymatic Assay for human Dual Specificity Protein Phosphatase 3 (DUSP3) (AID 2283152);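 note: phosphatase activity of recombinant human DUSP3 on a fluorogenic substrate without cells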
# human Dual Specificity Protein Phosphatase 3 (DUSP3), DUSP3 (gene 1845), sequence (P51452 whole entry, looked up): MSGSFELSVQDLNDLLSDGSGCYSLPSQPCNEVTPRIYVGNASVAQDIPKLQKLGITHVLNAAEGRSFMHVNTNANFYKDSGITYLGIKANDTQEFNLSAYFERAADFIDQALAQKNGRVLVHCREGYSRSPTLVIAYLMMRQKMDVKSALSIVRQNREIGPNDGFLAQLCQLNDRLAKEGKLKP
# Outline: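 Cell-free assay with recombinant human DUSP3 and fluorogenic substrate, read by fluorescence intensity. Primary screen ran duplicate at 25 uM; actives followed up in concentration series; loss of signal versus DMSO scored.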
# [11] = target: human Ephrin type-B Receptor 2 (EphB2), EPHB2 (gene 2048) (UniProt P29323); experiment: NVS_ENZ_hEphB2: NovaScreen (NVS) Enzymatic Assay for human Ephrin type-B Receptor 2 (EphB2) (AID 2283156)
# Outline: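 Recombinant kinase with fluorescent substrate, product separated by electrophoretic mobility shift, read 1 h after dosing. Duplicate 25 uM screen, then singleton concentration-response to 50 uM max; loss of signal versus DMSO.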
# [12] = target: human MAP Kinase-Activated Protein Kinase 2 (MAPKAPK2), MAPKAPK2 (gene 9261) (UniProt P49137); experiment: NVS_ENZ_hMAPKAPK2: NovaScreen (NVS) Enzymatic Assay for human MAP Kinase-Activated Protein Kinase 2 (MAPKAPK2) (AID 2283178)
# human MAP Kinase-Activated Protein Kinase 2 (MAPKAPK2), MAPKAPK2 (gene 9261), sequence (P49137 whole entry, looked up): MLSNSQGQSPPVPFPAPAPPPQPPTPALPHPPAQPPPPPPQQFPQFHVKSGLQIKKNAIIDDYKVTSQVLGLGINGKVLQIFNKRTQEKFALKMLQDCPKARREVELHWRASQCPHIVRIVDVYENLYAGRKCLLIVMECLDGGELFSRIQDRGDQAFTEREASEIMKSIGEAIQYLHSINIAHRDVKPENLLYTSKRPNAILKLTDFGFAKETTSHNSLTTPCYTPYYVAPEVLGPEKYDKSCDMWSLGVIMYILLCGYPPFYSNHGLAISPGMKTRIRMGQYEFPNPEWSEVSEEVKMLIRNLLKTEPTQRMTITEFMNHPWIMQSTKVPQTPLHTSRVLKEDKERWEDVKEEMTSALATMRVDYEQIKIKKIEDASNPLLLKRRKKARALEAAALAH
# Outline: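 Cell-free recombinant human MAPKAPK2 activity measured by fluorescence with electrophoretic mobility shift separation of substrate and product, 1 hr after dosing. Loss of signal versus DMSO; primary screen at 25 uM, concentration-response up to 50 uM.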
# [13] = target: human Colony Stimulating Factor 1 Receptor (CSF1R), CSF1R (gene 1436) (UniProt P07333); experiment: NVS_ENZ_hCSF1R: NovaScreen (NVS) Enzymatic Assay for human Colony Stimulating Factor 1 Receptor (CSF1R) (AID 2283150)
# human Colony Stimulating Factor 1 Receptor (CSF1R), CSF1R (gene 1436), sequence (P07333 whole entry, looked up): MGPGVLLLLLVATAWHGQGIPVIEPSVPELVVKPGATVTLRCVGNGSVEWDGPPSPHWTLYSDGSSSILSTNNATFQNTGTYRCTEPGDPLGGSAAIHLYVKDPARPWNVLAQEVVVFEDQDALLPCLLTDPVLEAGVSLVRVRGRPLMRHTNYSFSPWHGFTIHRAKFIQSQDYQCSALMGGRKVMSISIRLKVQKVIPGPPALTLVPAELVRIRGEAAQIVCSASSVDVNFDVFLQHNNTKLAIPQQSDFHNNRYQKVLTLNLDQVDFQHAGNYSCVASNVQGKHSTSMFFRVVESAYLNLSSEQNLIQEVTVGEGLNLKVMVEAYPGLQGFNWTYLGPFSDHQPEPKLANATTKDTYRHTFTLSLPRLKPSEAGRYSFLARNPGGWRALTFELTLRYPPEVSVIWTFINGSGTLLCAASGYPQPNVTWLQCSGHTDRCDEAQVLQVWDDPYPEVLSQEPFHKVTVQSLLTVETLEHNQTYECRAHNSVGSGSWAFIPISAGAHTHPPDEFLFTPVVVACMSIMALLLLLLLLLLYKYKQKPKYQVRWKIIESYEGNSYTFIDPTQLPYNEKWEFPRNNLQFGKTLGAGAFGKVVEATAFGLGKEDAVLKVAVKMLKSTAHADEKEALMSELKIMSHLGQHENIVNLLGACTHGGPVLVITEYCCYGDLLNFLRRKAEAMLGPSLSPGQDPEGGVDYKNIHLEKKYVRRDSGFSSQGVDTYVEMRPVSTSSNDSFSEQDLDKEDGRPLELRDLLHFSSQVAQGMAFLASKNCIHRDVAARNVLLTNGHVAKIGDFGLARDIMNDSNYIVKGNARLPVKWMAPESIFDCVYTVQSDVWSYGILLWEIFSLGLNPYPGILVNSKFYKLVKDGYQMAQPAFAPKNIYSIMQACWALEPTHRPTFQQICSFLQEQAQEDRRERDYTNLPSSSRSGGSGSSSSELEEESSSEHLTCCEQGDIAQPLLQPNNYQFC
# Outline: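 Cell-free recombinant human CSF1R kinase with fluorescent substrate, product separated by electrophoretic mobility shift; read 1 h after dosing. Primary screen at 25 uM in duplicate, actives then in concentration-response up to 50 uM, relative to DMSO.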
# [14] = target: Glycogen synthase kinase-3 beta (Homo sapiens) (UniProt P49841); experiment: NVS_ENZ_hGSK3b: NovaScreen (NVS) Enzymatic Assay for human Glycogen Synthase Kinase-3 beta (GSK3b) (AID 2283165)
# Glycogen synthase kinase-3 beta (Homo sapiens), sequence (P49841 whole entry, looked up): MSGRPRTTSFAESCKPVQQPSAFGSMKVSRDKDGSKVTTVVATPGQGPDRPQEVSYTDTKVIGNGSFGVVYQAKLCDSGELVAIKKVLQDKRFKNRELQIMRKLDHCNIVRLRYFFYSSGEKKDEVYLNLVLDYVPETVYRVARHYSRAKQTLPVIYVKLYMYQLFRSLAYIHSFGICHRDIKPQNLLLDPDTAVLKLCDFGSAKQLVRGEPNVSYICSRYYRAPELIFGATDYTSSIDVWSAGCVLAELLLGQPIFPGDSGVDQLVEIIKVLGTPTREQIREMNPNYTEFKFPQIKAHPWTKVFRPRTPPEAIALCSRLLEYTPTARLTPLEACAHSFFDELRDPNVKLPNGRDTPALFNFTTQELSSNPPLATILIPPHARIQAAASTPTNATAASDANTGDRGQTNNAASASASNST
# Outline: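 Recombinant enzyme with specific fluorescent substrate, 1 h, product separated by electrophoretic mobility shift. Primary duplicate screen at 25 uM; actives (e.g. 30% inhibition) followed in singleton concentration-response to 50 uM. Signal loss fitted versus DMSO.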
compound,measurement,setting,value
Cn1c(-c2ccccc2)cc(-c2ccccc2)[n+]1C,AC50,[1],4.69 µM (active)
COP(=O)(OC)O/C(C)=C/C(=O)N(C)C,AC50,[1],17.4 µM (active)
CNC(=O)N(C)c1nnc(C(C)(C)C)s1,outcome,[2],inactive
O=C1C2CC=CCC2C(=O)N1SC(Cl)(Cl)Cl (centres undefined),outcome,[3],inactive
same,AC50,[4],7.99 µM (active)
same,AC50,[5],16.7 µM (active)
same,outcome,[6],inactive
CCCN(CC)CC1COC2(CCC(C(C)(C)C)CC2)O1 (centres undefined),outcome,[7],inactive
N#Cc1c(Cl)cccc1Cl,outcome,[7],inactive
O=C(Nc1ccccc1-c1ccc(Cl)cc1)c1cccnc1Cl,outcome,[2],inactive
O=C(O)c1c(Cl)ccc2cc(Cl)cnc12,AC50,[1],8.48 µM (active)
CN=C=S,outcome,[2],inactive
CCOc1cc(C(C)(C)C)ccc1C1COC(c2c(F)cccc2F)=N1 (centres undefined),AC50,[8],40.9 µM (active)
Cc1ccc(N=CN(C)C=Nc2ccc(C)cc2C)c(C)c1,outcome,[2],inactive
CC(C)C1(C)N=C(c2ncccc2C(=O)O)NC1=O (centres undefined),outcome,[9],inactive
COC(=O)N(C(=O)N1CO[C@@]2(C(=O)OC)Cc3cc(Cl)ccc3C2=N1)c1ccc(OC(F)(F)F)cc1,outcome,[10],inactive
same,outcome,[2],inactive
same,outcome,[11],inactive
CCCC(=NOCC)C1=C(O)CC(CC(C)SCC)CC1=O (centres undefined),outcome,[10],inactive
same,AC50,[9],14.1 µM (active)
same,outcome,[12],inactive
CCN(CC)C(=O)C(C)Oc1cccc2ccccc12 (centres undefined),outcome,[13],inactive
same,AC50,[1],16.7 µM (active)
Cc1cnc(C2=NC(C)(C(C)C)C(=O)N2)c(C(=O)O)c1 (centres undefined),outcome,[14],inactive
same,outcome,[12],inactive
COC(=O)NS(=O)(=O)c1ccc(N)cc1,outcome,[6],inactive
same,outcome,[7],inactive
O=c1n(Cl)c(=O)n(Cl)c(=O)n1Cl,outcome,[8],inactive
OC(c1ccc(Cl)cc1)(c1ccc(Cl)cc1)C(Cl)(Cl)Cl,outcome,[8],inactive
